# Bioassay records from PubChem.
# PPARg SRC3 recr: agonists of human PPARgamma SRC-3 coactivator recruitment; biochemical PPARgamma/SRC-3 coactivator recruitment assay; P37231; hit rate 0.26% among 200,000; activation, % at 8 µM; in the data active means activation above about 23%
# Target sequence (P37231 whole entry, looked up): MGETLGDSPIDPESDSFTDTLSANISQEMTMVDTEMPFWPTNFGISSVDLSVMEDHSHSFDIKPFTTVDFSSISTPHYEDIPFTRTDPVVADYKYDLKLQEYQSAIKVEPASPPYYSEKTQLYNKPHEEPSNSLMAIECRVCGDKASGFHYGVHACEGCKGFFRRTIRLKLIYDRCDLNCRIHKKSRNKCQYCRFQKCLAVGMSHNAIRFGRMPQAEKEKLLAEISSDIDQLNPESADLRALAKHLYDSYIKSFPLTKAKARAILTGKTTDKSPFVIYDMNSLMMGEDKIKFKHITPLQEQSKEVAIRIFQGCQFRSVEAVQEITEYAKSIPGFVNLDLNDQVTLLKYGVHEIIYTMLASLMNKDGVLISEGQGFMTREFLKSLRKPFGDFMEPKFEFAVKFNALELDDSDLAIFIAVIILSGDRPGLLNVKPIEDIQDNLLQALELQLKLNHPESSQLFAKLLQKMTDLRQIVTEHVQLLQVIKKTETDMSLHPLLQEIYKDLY
# PPARg SRC-2 ag: promotes SRC-2 coactivator recruitment by human PPARgamma; activation, % at 8 µM; PPARgamma LBD-SRC-2 recruitment, biochemical; AID 1032; hit rate 0.34% among 200,000; P37231; in the data active means activation above about 22%
# PPARg SRC1 recr: agonists of human PPARgamma SRC-1 coactivator recruitment; P37231; hit rate 0.41% among 200,000; activation, % at 8 µM; AID 631; PPARgamma-SRC-1 coactivator recruitment biochemical assay; in the data active means activation above about 19%
# SRC1 TRFRET art: counter-screen for PPARgamma SRC-1 recruitment agonists: TR-FRET artefact. TR-FRET detection artefact counter-screen, emission ratio; active compounds read high. hit rate 0.34% among 99,000. TR-FRET ratio at 8 µM; in the data active means TR-FRET ratio above about 2300
# TR-FRET SRC-2 ct: flags TR-FRET format artefacts in PPARgamma SRC-2 recruitment agonist screen; TR-FRET ratio at 8 µM; AID 1049; hit rate 0.4% among 200,000; TR-FRET artefact counter-screen; active compounds read high
# SRC3 TRFRET art: counter-screen for PPARgamma SRC-3 recruitment agonists: TR-FRET artefact. PPARgamma/SRC-3 format; active compounds read high. TR-FRET ratio at 8 µM. hit rate 0.39% among 99,000. AID 1048
# Numbers stand for hits; 0 = inactive; - = no result shown. Shown are actives, neighbours in structure and some others; about 0.9% of the full set was active somewhere. Unless noted, no stated cut-off is given here; in the data, active means TR-FRET ratio above about 2000; inactive means the rest.
SMILES,PPARg SRC3 recr,PPARg SRC-2 ag,PPARg SRC1 recr,SRC1 TRFRET art,TR-FRET SRC-2 ct,SRC3 TRFRET art
COc1cnn(-c2ccc(C)cc2)c(=O)c1SCc1ccccc1,0,0,0,-,0,-
CN(C)S(=O)(=O)c1cccc(NC(=O)c2cc(-c3cccs3)nc3ccccc23)c1,0,0,0,0,2036,2449
CCN(CCO)Cc1csc2ccc(C(C)(C)C)cc12,0,0,0,0,0,0
S=c1nc(SCc2ccccc2)[nH]c2ccccc12,0,0,0,2318,2041,0
Cc1ccc(S(=O)(=O)N2CCN(c3ccccc3)CC2)cc1C(N)=O,0,0,0,0,0,0
COCc1cc(C)nc(Nc2ccc(C)cc2C)c1C#N,0,0,0,-,1983,-
CCCN1C(=O)c2cc(C(=O)Nc3ccc(OC)cc3OC)ccc2C1Nc1ccc(OC)cc1OC (stereo not given),0,0,0,0,0,0
COc1ccc(-c2ccc(SCC(=O)c3cccs3)nn2)cc1,0,0,0,0,0,2137
O=C(N/N=C/c1cccc([N+](=O)[O-])c1)C1CC1c1ccccc1 (stereo not given),0,0,0,0,0,0
Fc1ccc2nc(N3CCOCC3)sc2c1,0,0,0,0,0,0
CCOC(=O)Cc1cnc(NC(=O)CSc2nc(C)c(CC)c(=O)[nH]2)s1,0,0,0,0,0,0
CCCOCC(O)CCc1n[nH]c(=S)n1-c1ccccc1 (stereo not given),0,0,0,0,0,0
Cn1c(=O)cc(SCC(=O)NCCC2=CCCCC2)c2ccccc21,0,0,0,0,0,0
COc1cccc(NC(=S)/C(=C(\[O-])c2ccc(OC(F)F)cc2)[n+]2ccccc2)c1,0,0,0,0,1987,0
CCn1c2c(c3cc(OCC(C)C)ccc31)CCCC2=O,0,0,0,-,0,-
Cc1oc2ccc(OC(=O)COc3c(F)c(F)c(F)c(F)c3F)cc2c1C(=O)OC(C)C,0,0,0,0,2175,0
COc1ccc(CNC(=O)c2cc3c(s2)CN(Cc2ccccc2)C3)cc1,0,0,0,0,0,0
NS(=O)(=O)c1ccc(CNC(=S)Nc2ccc(F)c(Cl)c2)cc1,0,0,0,0,0,0
OCC1(Cc2ccc(Cl)cc2)CCN(Cc2ccc3nsnc3c2)CC1,0,0,0,2393,0,0
CCc1cc2cc3c(cc2nc1SCC(=O)Nc1cc(C)on1)OCO3,0,0,36,-,0,-
COc1cccc2c1OCC/C2=N\NC(=O)C(C)Oc1ccc([N+](=O)[O-])cc1 (stereo not given),0,0,0,0,0,0
C#CCn1c(=NC(=O)CN2C(=O)CCC2=O)sc2cc(S(N)(=O)=O)ccc21,0,0,0,0,0,0
COc1ccc(OC)c(-c2c3c([nH]c(=S)c2C#N)CCCC3)c1,0,0,0,2339,0,0
C#Cc1ccc([C@@H]2C=C(C(=O)N3CCN(Cc4ccc5c(c4)OCO5)CC3)O[C@H](OCCCCO)C2)cc1,0,0,0,0,0,0
CCN(CC)CCn1c(NC(=O)c2ccc(Cl)cc2)nc2ccccc21,0,153,0,-,4842,-
SMILES,PPARg SRC3 recr,PPARg SRC-2 ag,PPARg SRC1 recr,SRC1 TRFRET art,TR-FRET SRC-2 ct,SRC3 TRFRET art
COC(=O)c1cn(C(=O)/C=C/c2ccc(OC)c(OC)c2)c2ccccc12,0,0,0,0,0,0
COc1ccc(-n2c(SCCC#N)nnc2-c2cc(Cl)ccc2OC)cc1Cl,0,0,0,-,2116,-
COc1ccc2c(c1)c(=O)oc1cc(O)ccc12,0,0,0,0,0,0
CCc1cc2c(=O)c(-c3nc(C)cs3)coc2cc1OC(C)C(=O)NCCO (stereo not given),0,25,138,5866,2120,0
COc1ccc(C2=NN(C(=O)CSc3cn(C)c4ccccc34)C(c3ccc(OC)cc3)C2)cc1 (stereo not given),0,0,0,-,9469,-
N#Cc1c(-c2ccccc2)nc(SCC(=O)Nc2ccccc2)[nH]c1=O,0,0,0,0,0,0
N#CC1=C(S)N(c2ccccc2)C(c2ccc(-c3ccccc3Cl)o2)NC1=O (stereo not given),0,0,0,0,0,0
CCN(CC)c1ccc(/C=c2\sc3nc4ccccc4n3c2=O)c(O)c1,0,0,0,5472,3056,4506
O=C(C1=C[C@@H](c2ccc(Br)cc2)C[C@@H](OCCCCO)O1)N1CCN(Cc2ccc3c(c2)OCO3)CC1,31.4,0,0,0,0,0
CNC(=S)N1C2CCC1CC(NC(=O)NC13CC4CC(CC(C4)C1)C3)C2 (stereo not given),0,0,0,-,0,-
CCNC(=S)N=Nc1c(O)[nH]c2ccc([N+](=O)[O-])cc12,0,0,0,0,1982,0
CC(C)c1c(C#N)c(N)nc(SCC(=O)c2cc3ccccc3oc2=O)c1C#N,0,0,0,0,0,0
COc1ccc(-c2cc(C(F)F)n3ncc(C(=O)N4CCCc5ccccc54)c3n2)cc1,25.5,0,0,0,0,0
COCCOC(=O)c1c(C)oc2ccc(OC(=O)COc3c(F)c(F)c(F)c(F)c3F)cc12,0,0,0,-,0,-
Cc1c(NS(=O)(=O)c2ccc3c(c2)OCCO3)cccc1-c1nc2cccnc2s1,0,0,0,-,1991,-
O=C(CSc1ncnc2c1oc1ccccc12)Nc1nccs1,0,0,0,0,0,0
CCOC(=O)COc1ccc(/C=C2\NC(=S)N(CC)C2=O)cc1,0,94,0,0,3635,0
O=C(O)C1CCN(c2ccccc2[N+](=O)[O-])CC1,0,0,0,0,0,0
Cc1cccc(-n2cc(CNCCN3CCOC3=O)c(-c3cccc(F)c3)n2)c1,0,0,0,0,0,0
COc1ccc(OC)c(NC(=O)CSc2nnc(N)s2)c1,0,22.8,0,-,0,-
CCOc1ccc(S(=O)(=O)NC(C)C)cc1C(N)=O,0,0,0,0,0,0
Oc1c(Br)cc(Br)cc1C=NCc1ccc(F)cc1,0,0,21,0,0,0
N#Cc1cccc(NC(=O)COC(=O)c2ccccc2Sc2ccccc2C#N)c1,0,0,0,0,0,2131
Cn1nnc2ccccc2c1=O,0,0,0,0,0,0
O=C(Cn1cnc2c(nnn2Cc2ccccc2F)c1=O)N1CCN(c2ccccc2)CC1,0,0,0,-,0,-
SMILES,PPARg SRC3 recr,PPARg SRC-2 ag,PPARg SRC1 recr,SRC1 TRFRET art,TR-FRET SRC-2 ct,SRC3 TRFRET art
Cc1c(C(=O)Nc2ccc(-n3cnnn3)cc2)oc2ccccc12,0,0,0,-,1999,-
COc1ccc(C(=O)NCc2ccc3c(c2)cc(C)n3C)cc1,0,0,0,0,0,0
COc1ccc(OC)c(-c2csc(NC(=O)c3ccc4c(c3)OCO4)n2)c1,0,0,0,0,0,2559
CC(=O)c1ccc(NC(=O)COC(=O)c2ccccc2Sc2ccccc2C#N)cc1,0,0,0,0,0,2465
Cc1ccc(S(=O)(=O)c2cn(Cc3ccc(F)cc3)c3cc4c(cc3c2=O)OCO4)cc1,0,0,0,0,0,2414
COc1ccc(/C(O)=C2\C(=O)C(=O)N(c3cc(C)on3)C2c2cccc(OC)c2OC)cc1C (stereo not given),0,0,0,-,2062,-
COC(=O)NC(C)N1C(=O)C2C3C=CC(C3)C2C1=O (stereo not given),0,0,0,0,0,0
